In the supplement of paper PMC10646978:
± gives the standard deviation.

Columns and labels:
Conditions in all cases: modulator concentration 10 µM
[1] = test system: RAW-Dual (murine macrophage reporter line); assay: NF-kB reporter (SEAP) activity fold change vs agonist alone; higher = enhanced NF-kB activity
How it was run: (§1)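 RAW-Dual murine macrophage reporter cells were seeded at 50 000 per well in 384-well plates and pre-incubated 1 hour at 37 °C with compound pin-transferred to 10 μM final. After 1 hour, a PRR agonist was added and cells incubated overnight. Supernatant NF-κB (SEAP, QUANTI-Blue, 620 nm absorbance) and IRF (Lucia luciferase, QUANTI-Luc, luminescence) signals were divided by the mean agonist-only control on the same plate to give fold change. Two replicate plates were averaged, with errors by propagation.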

[2] = test system: RAW-Dual (murine macrophage reporter line); assay: IRF reporter (Lucia luciferase) activity fold change vs agonist alone; higher = enhanced IRF activity
How it was run: as §1

[3] = test system: RAW-Dual (murine macrophage reporter line); assay: viability score (confluency relative to resting cells, overnight) (fraction); higher = more viable, active = viable (0.7 or more)
How it was run: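 RAW-Dual macrophages in 384-well plates were incubated overnight with compound, final concentration 10 μM. Confluency images from IncuCyte were processed in IncuCyte software into two masks covering all imaged wells. The viability score is each well's confluency relative to resting cells, and a compound met the cutoff when both masks exceeded 70% of resting cells.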

[4] = agonist: CpG ODN 1826 0.5 ug/mL

SMILES	NF-kB reporter [1, 4]	NF-kB reporter ([1]; agonist: LPS 0.1 ug/mL)	NF-kB reporter ([1]; agonist: MPLA […])	IRF reporter ([2]; agonist: 3'3'-cGAMP 10 ug/mL)	IRF reporter ([2]; agonist: LPS 0.1 ug/mL)	IRF reporter ([2]; agonist: MPLA […])	viability score [3]
CC#CCn1c(N2CCCC(N)C2)nc2c1c(=O)n(Cc1nc(C)c3ccccc3n1)c(=O)n2C (configuration not stated)	0.931 ± 0.24	1.08 ± 0.085	0.972 ± 0.065	0.925 ± 0.033	1.23 ± 0.15	1.39 ± 0.13	0.988 (active)
C1=CC2CC1CC2CN1CCC(N2CCCCC2)CC1 (configuration not stated)	0.089 ± 0.0093	0.949 ± 0.072	1.26 ± 0.13	0.578 ± 0.038	1.69 ± 0.099	1.79 ± 0.17	0.989 (active)
COCCCN1C(=O)C(=Cc2ccc(-c3ccc(Cl)cc3Cl)o2)SC1=S	0.954 ± 0.054	1.01 ± 0.082	0.96 ± 0.036	1.02 ± 0.052	1.01 ± 0.099	0.998 ± 0.25	1 (active)
COc1ccc(C=NNC(=O)CSc2nnc(-c3ccccc3)n2-c2ccccc2)cc1OC	1.14 ± 0.091	1.14 ± 0.074	1.09 ± 0.045	0.845 ± 0.059	0.958 ± 0.056	1 ± 0.076	0.996 (active)
NCCCCC(=O)O.O=C1c2ccccc2C(=O)C1[N+](=O)[O-]	0.788 ± 0.16	0.975 ± 0.076	0.843 ± 0.1	0.929 ± 0.025	1.13 ± 0.16	1.31 ± 0.13	1 (active)
CNC1(C)C2CCC(C2)C1(C)C.Cl (configuration not stated)	0.914 ± 0.23	0.931 ± 0.058	0.961 ± 0.061	0.911 ± 0.078	1.1 ± 0.24	1.06 ± 0.12	1 (active)
CC(=NN1CCN(Cc2cccc3ccccc23)CC1)c1ccc(Cl)cc1	0.9 ± 0.086	1.06 ± 0.077	1.01 ± 0.086	1 ± 0.068	1.19 ± 0.13	0.992 ± 0.12	1.01 (active)
CCC(=O)Nc1ccc(NC(=O)c2ccc([N+](=O)[O-])cc2)cc1	0.982 ± 0.086	1.05 ± 0.072	0.991 ± 0.14	0.978 ± 0.054	1.43 ± 0.12	1.12 ± 0.075	1.01 (active)
Cc1ccc(S(=O)(=O)NC(=O)NN2CC3CCCC3C2)cc1 (configuration not stated)	1.22 ± 0.17	1.17 ± 0.48	0.973 ± 0.061	0.901 ± 0.082	1.23 ± 0.46	1.14 ± 0.088	0.987 (active)
COc1ccc(NCN2C(=O)c3ccccc3C2=O)c(OC)c1	0.844 ± 0.066	0.972 ± 0.058	1.08 ± 0.1	0.911 ± 0.044	1.42 ± 0.084	1.61 ± 0.21	0.991 (active)
COc1ccc(-c2[nH]c3ccccc3c2SCCNC(=O)c2ccccc2)cc1	1.12 ± 0.086	1.19 ± 0.072	1.29 ± 0.11	0.832 ± 0.035	1.42 ± 0.14	1.17 ± 0.12	0.966 (active)
N#Cc1c(N=Cc2ccc(Cl)cc2)sc2c1CCCC2	0.912 ± 0.16	1.01 ± 0.21	0.89 ± 0.068	0.915 ± 0.031	1.17 ± 0.21	1.21 ± 0.12	1 (active)
CC(N)C12CC3CC(CC(C3)C1)C2 (configuration not stated)	0.979 ± 0.045	0.933 ± 0.14	1.06 ± 0.058	1.02 ± 0.056	1.12 ± 0.2	1.24 ± 0.37	1.01 (active)
COc1ccc(Cn2cc3c(-c4ccc(F)cc4)nnc-3c3cc(OC)c(OC)cc32)cc1	0.318 ± 0.026	1.17 ± 0.13	2.16 ± 0.1	1.79 ± 0.12	2.42 ± 0.18	3 ± 0.35	0.141 (inactive)
CCn1ccc(C(=O)N2CCN(c3cc(C(F)(F)F)nc(C)n3)CC2)n1	1.27 ± 0.098	1.07 ± 0.092	1.01 ± 0.05	0.637 ± 0.028	0.744 ± 0.035	0.839 ± 0.11	1 (active)
COc1cc2ncnc(Nc3ccc(F)c(Cl)c3)c2cc1OCCCN1CCOCC1.Cl	0.0798 ± 0.019	0.978 ± 0.06	1.08 ± 0.1	0.193 ± 0.015	0.835 ± 0.1	1.16 ± 0.11	0.592 (inactive)
